Measurements: PubChem BioAssay (NCI)
Values joined by “and” are separate entries in the source; they are usually repeats but may differ in a detail not shown here. Identical values can stand only once. The panel holds about 83,000 compounds, 20% with a hit somewhere; the sample as a whole holds those more often.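 Percent growth is the endpoint: 0 to 100 indicates growth inhibition (40 means 60% inhibition), 0 means no net growth, and negative values indicate cell death.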 A number with no mark means an inactive call. Active and inactive are the calls of the source. Rule for the calls: active = growth percent below 10; inactive = the rest.

tested on: DU-145 prostate; assay: NCI-60 one-dose screen, 48 h (100 = growth as untreated, 0 = no growth, -100 = all killed); details: 10 µM unless noted

SMILES	growth
O=c1ccc(Cn2c(C(F)(F)F)cc3c(Cl)ncnc32)c[nH]1	86.3%
CC[C@]12C=CCN3CC[C@]4(C(=C(C(=O)OC)C1)Nc1cc(OC)c([C@@H]5[C@H]6O[C@H]6[C@@]6(CC)CC(C(=O)OC)=C7Nc8cc(O)ccc8[C@@]78CCN5[C@@H]68)cc14)[C@@H]32	23.2%
COc1ccc2[nH]cc(-c3cc4nc(-c5cn(C)c6ncccc56)cc(N)n4n3)c2c1	9.07% (active)
COc1ccc2[nH]c(=O)cc(-n3ncc(C(=O)/C=C/c4cc(OC)c(OC)c(OC)c4)c3C)c2c1	-2.23% (active)
COc1ccc(/C=C/c2nc3ccccc3n3c(-c4cccc([N+](=O)[O-])c4)nnc23)cc1	-18% (active)
O=C(Nc1ccc(Cl)c(C(F)(F)F)c1)N1CCN(c2cc(-c3cn(-c4ccccc4)nc3-c3cccc(O)c3)ccn2)CC1	22.5%
O=C1Nc2ccccc2/C1=C/C(=O)c1cc2ccccc2oc1=O	97.3%
CN1CCN(C(=O)Oc2cc3c(c4ccccc24)[C@H](CCl)CN3C(=O)c2cc3cc(OCCCN4CCC4)ccc3[nH]2)[C@H]2CSSC[C@H]21	-3.53% (active)
NS(=O)(=O)c1ccc(Nc2nc(N/N=C/c3cc(Br)c(O)c(Br)c3)nc(Nc3ccccc3)n2)cc1	50.6%
COc1ccc2c(c1)C(Sc1ccc(Cl)cc1)c1c(nc(N)c(C#N)c1N)O2 (stereo not drawn)	86%
CS(=O)(=O)Nc1cccc(-n2c(COc3ccc(OC(F)(F)F)cc3)nc3ccccc32)c1	105% and 121%
OCCn1cc(-c2nc3ccc4[nH]ncc4c3c3c2CCCC3)cn1	36.2%
Cn1cc(-c2cc(N)n3nc(-c4c[nH]c5ccc(F)cc45)cc3n2)c2cccnc21	-75.7% (active)
COc1ccc2c(c1)N=c1c-2cc2c(O)[nH]c(=S)n2c1=O	50.8%
O=C(NN1C(=O)/C(=C/C=C/c2ccc([N+](=O)[O-])o2)SC1=S)c1ccncc1	-95% (active)
Cn1cc(-c2cc(N)n3nc(-c4c[nH]c5ccccc45)cc3n2)c2cc(Br)ccc21	-70% (active)
Cn1cc(-c2cc(N)n3nc(-c4c[nH]c5ccccc45)cc3n2)c2ccccc21	-89.1% (active)

SMILES	growth
O=C1c2cccc3c(N4CCN(c5ccccc5)CC4)ccc(c23)C(=O)N1c1cccc(-c2nn(-c3ccccc3)cc2-c2nc3ccccc3s2)c1	108%
O=C(c1ccc(O)cc1)C1[C@H](c2ccccc2Br)[C@@H](c2ccccc2)NC12C(=O)Nc1ccccc12 (stereo partly drawn)	63.1%
COc1ccc(-c2cc(C(=O)N=Nc3c(O)[nH]c4ccc(Cl)cc34)c3ccccc3n2)cc1	19%
CC(C)(C)OC(=O)N1CCC2(CC1)Oc1ccccc1[C@H]1CC(c3ccc(Br)cc3)=NN12	93.1%
Cc1cc(C(NC(=O)CCCCCNc2cccc3c2C(=O)N(C2CCC(=O)CC2=O)C3=O)c2cccc(N(C)C)c2)c(O)c2ncccc12 (stereo not drawn)	27.5%
O=C(c1ccc(O)cc1)C1[C@H](c2ccc(Cl)cc2)[C@@H](c2ccccc2)NC12C(=O)Nc1ccc(Br)cc12 (stereo partly drawn)	13.4%
Cc1ccc(C(=O)C[n+]2cccc3c4ccccc4ccc32)cc1	35.7%
C#CCN(C)CCCOc1ccc(N(CC)C(=O)c2cc(C(C)C)c(O)cc2O)cc1Cl	1.4% (active)
O=C(OCCOCCO)N(c1cccc(Br)c1)c1nc(SCCN2CCOCC2)nc2c1cnn2CC(Cl)c1ccc(Br)cc1 (stereo not drawn)	41.3%
COc1ccc(-c2nc3ccc(-c4nnc(SCC(=O)Nc5ccc(/C(C)=N\O)cc5)o4)cc3[nH]2)cc1	71.7%
Clc1ccc2c(NCCNC34CC5CC(CC(C5)C3)C4)ccnc2c1	-42.7% (active)
CCOc1ccc(-c2cc(-c3cc(C(C)C)c(O)cc3C)nn2-c2ccc(S(N)(=O)=O)cc2)cc1	34.6%
Cc1ccc(N=Nc2c(N)nn3c(-c4cc5cc(Br)ccc5oc4=O)ccnc23)cc1	52.8%
COc1ccc(SC2c3cc(OC)ccc3Oc3nc(N)c(C#N)c(N)c32)cc1 (stereo not drawn)	99.1%
O=C1Nc2ccc(F)cc2/C1=C/C(=O)c1cc2ccccc2oc1=O	111%
COc1ccc2[nH]cc(-c3cc(N)n4nc(-c5c[nH]c6ccccc56)cc4n3)c2c1	42.6%
